Compound activity from PubChem BioAssay.
UBC13 polyUb – human UBC13 polyubiquitination inhibition; 0.47% of 330,000 active; P61088; inhibition, % at 20 µM; AID 485273; UBC13 polyubiquitin chain formation, TR-FRET; in the data active = inhibition above about 45%, passing the limit was not always enough; inconclusive = no clear call, values can overlap the other calls
Target sequence (P61088 whole entry, looked up): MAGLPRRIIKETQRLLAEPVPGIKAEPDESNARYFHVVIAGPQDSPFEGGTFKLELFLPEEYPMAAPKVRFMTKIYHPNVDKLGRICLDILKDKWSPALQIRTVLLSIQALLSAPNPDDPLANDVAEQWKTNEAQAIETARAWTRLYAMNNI
dFosB act – enhances mouse delta FosB homodimer DNA binding | 0.99% of 340,000 active | purified delta FosB, TAMRA-CDK5 oligo fluorescence polarization; percent of positive-control signal above neutral wells | P13346 | activation, % at 25 µM | AID 493131;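 active = mean activation above about 17%, with every replicate also reaching it, limit read from the data, passing the limit was not always enough; inconclusive = only one of the two conditions met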
Target sequence (P13346 whole entry, looked up): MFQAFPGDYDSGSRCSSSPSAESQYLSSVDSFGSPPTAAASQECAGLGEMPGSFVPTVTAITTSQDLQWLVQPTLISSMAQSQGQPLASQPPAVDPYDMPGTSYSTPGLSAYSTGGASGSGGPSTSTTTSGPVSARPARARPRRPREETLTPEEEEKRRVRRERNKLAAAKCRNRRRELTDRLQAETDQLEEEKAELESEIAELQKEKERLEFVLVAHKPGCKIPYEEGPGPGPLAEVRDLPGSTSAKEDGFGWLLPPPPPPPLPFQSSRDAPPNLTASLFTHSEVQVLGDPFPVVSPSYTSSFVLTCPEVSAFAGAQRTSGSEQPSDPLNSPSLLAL
GRIN3A LBD mod – modulates the human NR3A ligand-binding domain | NR3A LBD differential scanning fluorimetry, Tm shift; 0% = protein alone, 100% = glycine-bound protein | 2.5% of 340,000 active | Tm shift relative to glycine control, % at 25 µM;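 active = melting temperature shift of at least 10% of the positive control shift, at one fixed dose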
Yeast superoxide – caloric restriction mimetics inhibiting age-related superoxide in yeast; S. cerevisiae aged cells, superoxide DHE fluorescence; hits give low values; superoxide response (% of plate mean), % at 10 µM; 0.18% of 330,000 active; AID 2690;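 active = superoxide response under a set limit, about three screen SD below normal, cut at about 65% in these data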;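 also: yeast aged for seven days with compound at 30 °C before DHE staining; 100% = average MFI of all compound-treated wells on the plate with controls excluded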
NALP1 inh – blocks the NALP1 inflammasome reconstituted in yeast; S. cerevisiae NALP1/ASC/caspase-1 growth, X-gal OD620, 72 h; inhibition, % at 10 µM; 0.61% of 280,000 active; in the data active = inhibition mostly above about 24%, no sharp cut-off; inactive = mostly below about 32%
Numbers without * were called inactive; ? = inconclusive; nt = no result shown. Sampled rows, rich in hits. Any-hit rate of the full collection: about 4.3%.

SMILES | UBC13 polyUb | dFosB act | GRIN3A LBD mod | Yeast superoxide | NALP1 inh
COC(=O)C1=C(c2cc3ccccc3s2)C[C@@H]2CC[C@H]1N2C(=O)N1CCCC1 | 8 | -3 | -3 | 99 | nt
CC12CCC3C(CCC4CC(=O)OCC43C)C1CCC2O (centres undefined) | nt | -6 | 2 | nt | nt
CCOC(=O)[C@]12Cc3cc(C)ccc3[C@H]1N(Cc1ccccc1)C(=O)c1ccccc12 | nt | -8 | 12* | nt | nt
COc1cccc(N2CCN(Cc3cccc(Cl)c3)CC2)c1 | 4 | -2 | 13* | 100 | -13
Cc1cc(/C=C2\C(=O)NC(=O)N(Cc3ccccc3)C2=O)c(C)n1C1CC1 | -6 | 43* | 0 | 96 | 15
CN[C@@H]1C[C@@H](c2ccc(Cl)c(Cl)c2)c2ccccc21 | 46* | nt | nt | 86 | 14
O=C(COC(=O)c1ccc(O)cc1)Nc1ccc(Cl)cc1C(=O)c1ccccc1 | 9 | -10 | 18* | 96 | 20
O=C(COC(=O)Cc1ccccc1)NC12CC3CC(CC(C3)C1)C2 | 3 | -2 | 0 | 106 | 24*
COc1ccc(CCNC2CCCCC2)cc1OC | 6 | -8 | -2 | 79 | -3
Cn1c(O)c(/C=C2\N=c3ccccc3=C2CCNC(=S)NC2CC2)c(=O)n(C)c1=O | -84 | -9 | 17* | 90 | nt
COc1cc2c(cc1O)C[C@H]1NCCc3cc4c(c-2c31)OCO4 | -43 | 24* | -11 | 115 | 26
C[C@]12CC[C@H](O)CC1=CCC1C2CC[C@]2(C)C(=O)[C@H](Br)CC12 (some centres undefined) | 11 | -19 | 14* | 101 | nt
O=c1[nH]c(=O)n(Cc2ccc(F)cc2)c(O)c1C=NCCN1CCCCC1 | 12 | -9 | 20* | 136 | 9
Cc1ccc2c(c1)C1CN(C)CCC1N2C(=O)Nc1cccc(Cl)c1 (centres undefined) | 5 | -5 | 17* | 89 | 7
CCOc1cc(/C=C2/C(=O)NC(=O)N(c3ccc(CC)cc3)C2=O)ccc1OC(=O)c1cccs1 | 1 | -16 | 74* | 117 | -9
Cc1oc(C(=O)Nc2ccc(O)cc2)cc1COc1ccccc1 | -2 | -10 | 16* | 97 | 22
NC(=O)CS(=O)C(c1ccccc1)c1ccccc1 (centres undefined) | nt | nt | nt | nt | -2
O=c1[nH]c(=S)n(-c2ccccc2)c(O)c1/C=N/N1CCCCC1c1cccnc1 (centres undefined) | -10 | 39* | -1 | 78 | nt
CCCCn1c(N)c(C(=O)OCCOC)c2nc3ccccc3nc21 | 2 | nt | 0 | 85 | nt
COc1ccc(NC(=O)N2C[C@@H]3C[C@@H](C2)c2cccc(=O)n2C3)c(OC)c1 | -8 | -10 | -4 | 91 | 10
N[C@@H](Cc1c[nH]c2ccccc12)c1nnc(SCc2ccc(F)cc2)o1 | nt | 2 | 13* | nt | 7
CC1CN2c3ccc([N+](=O)[O-])cc3CC3(C(=O)N(C)C(=O)N(C)C3=O)C2C(C)O1 (centres undefined) | -20 | 1 | -2 | 113 | 24
COc1ccc(CCNCc2cccc(C(F)(F)F)c2)cc1OC | 8 | -2 | -2 | 86 | 4
C[C@]12CCC3C(C(=O)C[C@H]4C[C@@H](O)CC[C@]34C)C1CCC2=O (some centres undefined) | 14 | 3 | -4 | 98 | nt
COC(=O)C1=C(c2ccc(S(C)(=O)=O)cc2)C[C@@H]2CC[C@H]1N2C(=O)NCC1CC1 | 2 | -4 | -1 | 96 | nt
SMILES | UBC13 polyUb | dFosB act | GRIN3A LBD mod | Yeast superoxide | NALP1 inh
Cc1ccc2nsnc2c1-n1c(C)nc2ccccc2c1=O | -6 | -5 | 17* | 110 | 4
O=c1c2ccccc2nc(N2CCCC2)n1-c1ccc(Cl)cc1 | 24 | -6 | 1 | 96 | 0
CCOC(=O)C(O)(c1ccc(NC(=O)Oc2ccccc2)cc1)C(F)(F)F (centres undefined) | 0 | -6 | 16* | 92 | 22
c1ccc(C2NCCc3[nH]cnc32)cc1 (centres undefined) | 0 | -7 | -7 | 82 | -3
Nc1c2c(nc3ccccc13)CCN(Cc1ccccc1)C2 | -73 | 0 | -5 | 94 | 4
COCCOC(=O)c1c(N)n(Cc2ccccc2)c2nc3ccccc3nc12 | -20 | -3 | -2 | 101 | 5
Cn1c(O)c(/C=C2\C=c3ccccc3=NC2=O)c(=O)n(C)c1=O | 5 | -7 | 1 | 93 | -10
Cc1cc(C)cc(N2C(=O)NC(=O)/C(=C\c3cccn3-c3ccccc3)C2=O)c1 | -4 | -15 | 24* | 96 | 9
Cn1c(O)c(C=NCCN2CCOCC2)c(=O)n(C)c1=S | 9 | 3 | -1 | 106 | nt
O=C(O)C1CC2(Cl)C(Cl)=C(Cl)C1(Cl)C2(Cl)Cl (centres undefined) | nt | -1 | -2 | nt | nt
CCOC(=O)c1cc(CC)sc1/N=C/c1c(O)[nH]c(=S)[nH]c1=O | -8 | -3 | 6 | 87 | 6
CCOCCCn1c(N)c(C(=O)Nc2sc3c(c2C(=O)OC)CCCC3)c2nc3ccccc3nc21 | 4 | 6 | 17* | 96 | 11
CN(C)C(=O)Oc1ccc(-c2cn3cc(Cl)ccc3n2)cc1 | 11 | -7 | 13* | 112 | 9
O=C1NC(=O)N(c2cccc(Cl)c2)C(=O)/C1=C\c1ccc(Sc2nc3ccccc3[nH]2)o1 | -6 | 49* | -5 | 98 | 21
Nc1ccncc1Cl | 13 | -5 | 0 | 101 | 14
COc1nc2ccccc2c(=O)n1-c1ccc(C)cc1 | -10 | 5 | -10 | 91 | 32
CCCCn1c(NS(=O)(=O)c2ccc(C)cc2)c(C(=O)OCC)c2nc3ccccc3nc21 | -9 | -11 | 13* | 87 | -20
COC(=O)c1c(C)n(Cc2ccccc2)c2ccc(O)cc12 | 13 | -11 | 14* | 103 | -8
CCOC(=O)[C@]12Cc3cc(OC)ccc3[C@H]1N(Cc1ccccc1)C(=O)c1cc(F)c(F)cc12 | nt | 3 | 13* | nt | nt
CCCNC(=O)N1[C@H]2CC[C@@H]1C(C(=O)OC)=C(c1ccc3ccccc3c1)C2 | -4 | 0 | 0 | 82 | nt
CCOc1ccc(NC(=O)CCNC(=O)N2C[C@H]3C[C@@H](C2)c2cccc(=O)n2C3)cc1 | -8 | -7 | 1 | 98 | 6
COc1ccc(C2SCC(=O)Nc3c2c(C)nn3-c2ccccc2)cc1 (centres undefined) | -6 | 2 | 11* | 99 | 9
COc1cccc(C2CCN(CC(=O)Nc3cc(Cl)ccc3OC)CC2O)c1 (centres undefined) | 29 | -15 | 7 | 98 | 11
O=C(Nc1ccc(Cl)cc1)Nc1nccs1 | 3 | -3 | 28* | 97 | 5
CCCCn1c(O)c(C(C)=NCc2ccc3c(c2)OCO3)c(=O)[nH]c1=O | 5 | -10 | -4 | 91 | -7
Cc1ccc2c(c1)C1CN(C)CCC1N2C(=S)Nc1cccnc1 (centres undefined) | 2 | 3 | -2 | 100 | 18
CCCCn1c(O)c(C=NCc2ccc3c(c2)OCO3)c(=O)[nH]c1=O | 4 | 14 | 11* | 105 | -18
COC/C=C1\CN2C3C[C@@H]1[C@H]1COC4=Nc5cc(OC)c(OC)c(OC)c5[C@@]43C[C@@H]12 | -3 | -1 | 1 | 88 | nt
Clc1ccc(C[n+]2c(-c3ccccc3)cc(-c3ccccc3)cc2-c2ccccc2)cc1 | 47* | 7 | -7 | 95 | nt
FC(F)(F)c1ccccc1CNCCc1c[nH]c2ccccc12 | 12 | 3 | 0 | 106 | 7
